Data: PubChem BioAssay
Activity calls are given as the source filed them.

Experiments:
[1] = tested on: Plasmodium falciparum Sir2 (PF13_0152, Sir2A); assay: pfSir2 binders on small-molecule microarrays, primary screen, biochemical, small-molecule microarray, 635 nm fluorescence (AID 1098); details: small-molecule microarray binding, fluorescence 635 nm; higher = more signal;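 also: score merges spot fluorescence intensity with its signal-to-noise ratio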
[2] = small-molecule microarray binders of probe aDKK1, primary screen, biochemical, biotinylated probe, 635/667 nm fluorescence (AID 1099); details: higher = more signal;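 also: score merges 667nm spot fluorescence with signal to noise across triplicate slides; reference of the scale not given here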
[3] = small-molecule microarray binders of probe aCHRDL2, primary screen, biochemical, biotinylated probe, 635/667 nm fluorescence (AID 1100); details: higher = more signal
[4] = splicing luciferase reporter signal modulators, primary screen, spliceosome inhibition project, cell-based, HEK293, splice +/- reporter (AID 1101); details: luminescence, 24 h, higher = more signal, called active from +8 up or from −8 down;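 also: HEK293 cells carrying a splicing-competent luciferase reporter gene; test concentration not given here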
[5] = molecular target: Fibroblast growth factor 10 (Homo sapiens) (UniProt O15520); assay: FGF10 binders on small-molecule microarrays, primary screen, biochemical, small-molecule microarray, 635 nm fluorescence (AID 1102); details: FGF10 binding, fluorescence 635 nm, higher = more signal
[6] = tested on: glycogen synthase kinase-3 (GSK3A per assay name; protocol says GSK3B); assay: GSK3 binders on small-molecule microarrays, primary screen, biochemical, small-molecule microarray, 635 nm fluorescence, GSK3A (AID 1103); details: small-molecule microarray binding, fluorescence 635 nm; higher = more signal; also: the record names both GSK3A and GSK3B
[7] = molecular target: Epidermal growth factor receptor (Homo sapiens) (UniProt P00533); assay: EGFR binders on small-molecule microarrays, primary screen, biochemical, small-molecule microarray, 635 nm fluorescence (AID 1104); details: EGFR binding, higher = more signal;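 also: score merges 667 nm emission intensity with spot signal to noise over triplicate slides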
[8] = molecular target: Follistatin-related protein 3 (Homo sapiens) (UniProt O95633); assay: FSTL3 binders on small-molecule microarrays, primary screen, biochemical, small-molecule microarray, 635 nm fluorescence (AID 1105); details: FSTL3 binding, higher = more signal;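 also: score merges emission near 667 nm and signal to noise per printed spot across three slides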
[9] = molecular target: Dickkopf-related protein 1 (Homo sapiens) (UniProt O94907); assay: DKK1 binders on small-molecule microarrays, primary screen, biochemical, small-molecule microarray, 635 nm fluorescence scan (AID 1106); details: DKK1 binding, higher = more signal;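 also: score merges emission near 667 nm with signal to noise over three replicate slides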
[10] = tested on: Inhibin beta A chain (activin A); assay: INHBA (activin A) binders on microarrays, primary screen, biochemical, small-molecule microarray, 635 nm fluorescence scan (AID 1107); details: small-molecule microarray binding, higher = more signal;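 also: mouse activin A protein probed at 4.33 µg/mL on printed slides; score merges bound-protein fluorescence near 667 nm with spot signal-to-noise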

Fibroblast growth factor 10 (Homo sapiens), sequence (O15520 whole entry, looked up): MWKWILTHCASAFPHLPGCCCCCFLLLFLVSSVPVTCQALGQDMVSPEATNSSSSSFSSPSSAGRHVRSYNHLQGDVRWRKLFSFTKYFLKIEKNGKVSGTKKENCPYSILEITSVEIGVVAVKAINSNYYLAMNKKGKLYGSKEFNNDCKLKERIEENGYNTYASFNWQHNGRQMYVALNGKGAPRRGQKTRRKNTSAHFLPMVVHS
Follistatin-related protein 3 (Homo sapiens), sequence (O95633 whole entry, looked up): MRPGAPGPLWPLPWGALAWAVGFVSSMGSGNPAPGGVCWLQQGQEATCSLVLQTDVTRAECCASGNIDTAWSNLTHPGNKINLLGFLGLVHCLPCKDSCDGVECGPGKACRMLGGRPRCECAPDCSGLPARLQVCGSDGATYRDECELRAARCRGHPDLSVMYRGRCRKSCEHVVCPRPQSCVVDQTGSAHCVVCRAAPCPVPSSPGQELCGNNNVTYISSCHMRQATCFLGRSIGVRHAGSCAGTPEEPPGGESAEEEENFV
Dickkopf-related protein 1 (Homo sapiens), sequence (O94907 whole entry, looked up): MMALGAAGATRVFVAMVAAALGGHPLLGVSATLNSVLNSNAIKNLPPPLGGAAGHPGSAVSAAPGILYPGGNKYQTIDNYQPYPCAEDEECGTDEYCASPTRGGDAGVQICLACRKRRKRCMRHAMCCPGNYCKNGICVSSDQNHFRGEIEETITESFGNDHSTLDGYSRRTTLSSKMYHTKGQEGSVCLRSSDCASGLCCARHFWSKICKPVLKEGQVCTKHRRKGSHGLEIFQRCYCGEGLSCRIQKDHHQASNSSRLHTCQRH
Epidermal growth factor receptor (Homo sapiens), sequence (P00533 whole entry, looked up): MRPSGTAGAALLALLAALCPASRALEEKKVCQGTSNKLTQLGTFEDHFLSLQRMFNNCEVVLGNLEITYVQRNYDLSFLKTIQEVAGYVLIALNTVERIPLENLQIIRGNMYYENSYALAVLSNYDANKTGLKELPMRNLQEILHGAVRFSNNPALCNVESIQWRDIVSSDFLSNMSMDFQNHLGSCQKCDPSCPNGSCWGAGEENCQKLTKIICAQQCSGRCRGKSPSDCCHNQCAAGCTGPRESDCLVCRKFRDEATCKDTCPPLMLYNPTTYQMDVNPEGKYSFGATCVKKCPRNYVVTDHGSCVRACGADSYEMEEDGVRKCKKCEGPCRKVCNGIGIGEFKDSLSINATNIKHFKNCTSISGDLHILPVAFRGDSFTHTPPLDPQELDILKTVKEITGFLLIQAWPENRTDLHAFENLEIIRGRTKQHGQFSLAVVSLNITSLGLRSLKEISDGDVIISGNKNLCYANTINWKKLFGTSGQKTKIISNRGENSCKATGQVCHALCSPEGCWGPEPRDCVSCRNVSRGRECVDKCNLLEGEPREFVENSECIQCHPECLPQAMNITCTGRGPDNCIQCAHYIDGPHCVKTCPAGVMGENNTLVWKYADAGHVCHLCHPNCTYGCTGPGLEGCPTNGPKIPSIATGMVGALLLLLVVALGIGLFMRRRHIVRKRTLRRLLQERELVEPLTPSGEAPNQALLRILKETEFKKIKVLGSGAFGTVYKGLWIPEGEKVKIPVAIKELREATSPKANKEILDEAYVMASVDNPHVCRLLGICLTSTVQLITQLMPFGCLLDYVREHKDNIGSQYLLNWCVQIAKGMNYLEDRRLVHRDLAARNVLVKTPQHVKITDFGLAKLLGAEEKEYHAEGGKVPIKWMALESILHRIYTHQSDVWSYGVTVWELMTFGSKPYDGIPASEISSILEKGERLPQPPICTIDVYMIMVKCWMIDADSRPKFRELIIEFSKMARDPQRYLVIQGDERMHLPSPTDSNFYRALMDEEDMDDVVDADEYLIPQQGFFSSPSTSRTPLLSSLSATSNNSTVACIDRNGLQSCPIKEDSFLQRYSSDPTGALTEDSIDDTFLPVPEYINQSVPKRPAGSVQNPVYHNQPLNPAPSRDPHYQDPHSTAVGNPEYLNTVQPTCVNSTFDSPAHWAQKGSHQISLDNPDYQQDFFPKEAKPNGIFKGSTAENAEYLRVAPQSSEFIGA

Compound | composite z-score [1] | composite z-score [2] | composite z-score [3] | z-score [4] | composite z-score [5] | composite z-score [6] | composite z-score [7] | composite z-score [8] | composite z-score [9] | composite z-score [10]
C=CCC(OC(C)=O)[C@@H]1[C@@H](N(Cc2cccc3ccccc23)C(=O)Cc2ccc(OC)cc2)c2cc(OCCCO)ccc2N1C(=O)c1ccc2ccccc2n1 (stereo not given in full) | -0.316 | -0.0805 | 0.144 | -0.326 (inactive) | 0.103 | -0.135 | 0.124 | 0.484 | -0.0462 | 1.33
O=C(NCc1ccccc1)[C@@H]1c2ccccc2C(=O)N(Cc2ccccc2C(F)(F)F)[C@H]1c1ccc(CO)cc1 | 1.61 | -0.299 | 0.752 | -0.452 (inactive) | 0.112 | -0.076 | -0.406 | -0.45 | -1.09 | 0.212
CCOc1cc(C(O)C2C=CC3C(=O)N(c4ccccc4)C(=O)C3N2Nc2ccc(C#N)cc2)ccc1O (stereo not given) | 0.146 | 1.3 | 0.643 | 0.751 (inactive) | 0.0415 | -0.0102 | -0.209 | 0.472 | -0.454 | 0.713
CC(C)[Si](C#C[Si](C(C)C)(C(C)C)C(C)C)(O[C@H](C)c1cn([C@H](CO)Cc2ccccc2)nn1)C(C)C | 0.107 | -0.229 | -0.316 | -0.0126 (inactive) | 0.0848 | 0.229 | 0.0255 | -0.0447 | 0.377 | 0.201
[N-]=[N+]=Nc1ccccc1[C@H]1OC(c2ccc(OCCCO)cc2)=N[C@@]1(CCS(=O)(=O)c1ccccc1)C(=O)NCCN1CCOCC1 | 1.35 | -0.135 | 0.775 | -0.0945 (inactive) | 1.41 | 1.21 | 0.131 | 1.19 | 0.248 | 0.903
N#Cc1ccc(NN2C(C(O)c3ccc(F)cc3)C=CC3C(=O)N(c4ccccc4)C(=O)C32)cc1 (stereo not given) | 1.3 | 0.151 | 0.581 | 1.52 (inactive) | -0.286 | -0.0563 | -0.746 | -0.0131 | -0.716 | 0.856
CCC[C@@H]1C[C@@]1(CCC)[C@@H](NC(=O)OCc1ccccc1)c1ccc(-c2ccccc2)cc1 | -1.27 | -0.163 | 0.565 | -3.43 (inactive) | -0.933 | -1.74 | -1.1 | -0.644 | -0.496 | 1.47
CCCCN1CC=CC23O[C@@H]4/C=C\CCC(C)OC(=O)C4[C@H]2C(=O)N(C(CO)C(C)C)[C@@H]3C1=O (stereo not given in full) | 1.73 | -0.207 | -0.176 | 0.0563 (inactive) | 0.384 | 0.347 | -0.474 | 0.167 | 0.125 | 1.14
COCCOC(=O)N1C(=O)[C@@]2(c3cc(C#Cc4ccc(OC)cc4)ccc31)[C@H](c1ccccc1OCCO)N1[C@H](c3ccccc3)[C@H](c3ccccc3)OC(=O)[C@H]1[C@@H]2C(=O)N1CCCCCCC1 | 1.2 | 2.8 | 1.79 | -1.38 (inactive) | 1.29 | 1.34 | 1.49 | 1.61 | 2.12 | 1.91
C=CCC(OC(C)=O)[C@@H]1[C@@H](N(Cc2cccc3ccccc23)C(=O)c2cccc3ccccc23)c2cc(OCCCO)ccc2N1C(=O)c1ccc(-c2ccccc2)cc1 (stereo not given in full) | 0.17 | 0.0752 | -0.0302 | -0.566 (inactive) | 0.0819 | 0.0512 | 0.364 | -0.184 | 0.0116 | 0.855
CC(C)OC(=O)C=C1C[C@@H](c2ccc(C(F)(F)F)cc2)O[C@@H](c2ccc(C(F)(F)F)cc2)O1 | 1.12 | 0.164 | 0.492 | -1.55 (inactive) | 0.158 | 0.485 | -0.765 | 0.0144 | -0.899 | -0.522
CCOC(=O)C1=CC[C@@H](c2cccc(Cl)c2)N(S(=O)(=O)c2ccc(C)cc2)C1 | 0.925 | 0.419 | 0.877 | -2.03 (inactive) | 0.674 | 0.0076 | 0.101 | -0.0034 | 0.0677 | 0.539
CCCCCCc1nc(-c2cc(C)c(OC)c(C)c2)c(C)c2c1[Si](C(C)C)(C(C)C)OC2 | -0.17 | 0.101 | -0.178 | -1.9 (inactive) | -0.722 | -0.644 | 0.202 | -0.0761 | 0.0434 | 0.737
COc1cc(CO)cc(I)c1O[C@H]1C=C(C(=O)NCCO)C[C@@H](NCc2ccc(F)cc2)[C@@H]1O | 0.935 | -0.197 | -0.162 | -1.05 (inactive) | 1.43 | 0.191 | -0.0831 | 0.991 | 0.978 | -0.144
CC(C)Cc1ccc(CN2CC[C@@H](NC(=O)Nc3ccccc3)C2)cc1 | 1.06 | -0.342 | -0.358 | 2.68 (inactive) | -0.62 | -0.274 | -0.301 | -0.496 | 0.238 | 0.692
CC1=C([C@H](O)CCc2ccccc2)[C@H](CO)[C@@H]2C(=O)N(C)C(=O)[C@@H]2C1 | 0.843 | -0.173 | -0.495 | 0.626 (inactive) | 0.383 | 0.271 | 0.243 | 0.491 | 0.446 | 0.162
C=CCC(OC(C)=O)[C@@H]1[C@@H](N(Cc2ccc(-c3ccccc3)cc2)C(=O)Cc2ccc(F)cc2)c2cc(OCCCO)ccc2N1C(=O)Cc1ccc(OC)cc1 (stereo not given in full) | -0.383 | -0.129 | 0.0545 | -0.599 (inactive) | -0.0269 | 0.0082 | -0.244 | 0.359 | -0.139 | 1.14

Compound | composite z-score [1] | composite z-score [2] | composite z-score [3] | z-score [4] | composite z-score [5] | composite z-score [6] | composite z-score [7] | composite z-score [8] | composite z-score [9] | composite z-score [10]
C[N+](C)(C)CCCCCCNC(=O)[C@H]1C[C@H]2C(=O)NCC(=O)N2[C@H]1c1ccc(O)cc1 | 1.51 | -0.34 | -0.592 | -0.271 (inactive) | 1.35 | 0.846 | 0.056 | 1.42 | 0.687 | -0.253
CCCCC(=C=CC[C@@H](O)c1ccccc1OCCO)C[C@@H](O)COCc1ccccc1 | 1.15 | -0.126 | 0.142 | -0.705 (inactive) | 0.114 | -0.158 | -1.14 | -0.126 | -0.498 | 0.596
CN(C)C(=O)[C@@]1(Cc2ccccc2CN=[N+]=[N-])N=C(c2ccc(OCCCO)cc2)O[C@H]1c1ccccc1CN=[N+]=[N-] | 1.03 | 0.832 | 0.915 | 1.2 (inactive) | 0.871 | -0.581 | -0.167 | -0.0464 | -0.687 | 0.846
O=C1C2C=CC(C(O)c3ccc(F)cc3)N(n3cnnc3)C2C(=O)N1Cc1ccccc1 (stereo not given) | -0.284 | 0.158 | 0.384 | -0.284 (inactive) | -0.429 | -0.858 | -0.273 | -0.0469 | -0.44 | 1.12
COC(=O)c1ccc([C@H](NC(=O)c2ccco2)[C@]2(C)C[C@H]2C2CCCCC2)cc1 | -1.05 | 0.642 | 1.06 | 2.43 (inactive) | -0.32 | -1.22 | -0.808 | -1.03 | -1.09 | 0.447
NC(=O)NCC#Cc1ccc2c(c1)[C@]1(C(=O)N2)[C@H](C(=O)NC[C@H](O)c2ccccc2)[C@H]2C(=O)O[C@H](c3ccccc3)[C@H](c3ccccc3)N2[C@@H]1c1ccc(OCCO)cc1 | 0.0395 | 0.72 | 0.879 | 0.822 (inactive) | 0.566 | 0.0382 | -0.464 | 0.0489 | -0.246 | 1.04
Cc1cc(C)cc(N2C(=O)CSC2c2cccc([N+](=O)[O-])c2)c1 (stereo not given) | 1.13 | 0.94 | 0.398 | 1.07 (inactive) | 1.15 | 1.29 | 0.279 | 1.35 | 0.905 | -0.639
NCCCCCCNC(=O)[C@@H]1C[C@@H]2C(=O)N[C@@H](CCCCN)C(=O)N2[C@@H]1c1cccc(OCCO)c1 | 1.85 | 0.772 | 1.14 | -0.615 (inactive) | 0.243 | 0.543 | 0.412 | 0.171 | 1.64 | 0.702
CC(c1ccccc1)C(O)C1C=CC2C(=O)N(c3ccccc3)C(=O)C2N1Nc1ccc([N+](=O)[O-])cc1 (stereo not given) | 1.38 | 0.831 | 0.862 | -0.43 (inactive) | 0.781 | 1.3 | 0.424 | 1.23 | -0.405 | 0.854
CC(CO)N1C(=O)[C@@H]2[C@H]3C(=O)OCC=C[C@H]3OC23C=CCN(C(C)(C)C)C(=O)[C@@H]13 (stereo not given in full) | 0.115 | -0.323 | 0.129 | 0.74 (inactive) | -0.0566 | -0.764 | -1.14 | -0.205 | -0.496 | -0.197
COCCOC(=O)N1C(=O)[C@@]2(c3cc(C#CC4=CCCCC4)ccc31)[C@H](c1ccccc1OCCO)N1[C@H](c3ccccc3)[C@H](c3ccccc3)OC(=O)[C@H]1[C@@H]2C(=O)N1CCCCCCC1 | 1.17 | 1.18 | -0.624 | -0.262 (inactive) | 1.04 | 1.26 | 0.173 | 0.974 | 0.818 | 0.451
CCCCCCCCCCC(O)C1C=CC2C(=O)N(C)C(=O)C2N1Nc1ccc([N+](=O)[O-])cc1[N+](=O)[O-] (stereo not given) | 0.781 | 0.899 | 0.905 | 1.62 (inactive) | 0.141 | 0.461 | -0.497 | 0.323 | -0.57 | 0.894
C=CC[C@]1(C(=O)NCCN2CCOCC2)N=C(c2ccc(OCCCO)cc2)O[C@H]1c1ccccc1CN=[N+]=[N-] | 0.817 | 0.96 | 0.723 | 0.346 (inactive) | 1.2 | 0.703 | 0.409 | -0.0125 | 1.54 | 1.57
COC(=O)c1c2oc(c1C(=O)OC)C(=O)N(Cc1ccccc1)Cc1cn(nn1)C[C@H](Cc1ccccc1)NC(=O)N[C@H](CO)CC2 | 0.909 | -0.0239 | -0.342 | -2.12 (inactive) | 0.247 | 0.278 | 0.0933 | 0.111 | -0.0193 | 0.0809
COc1ccc([Si](C)(C)[C@@H]2[C@@H](CC(=O)N3Cc4ccccc4C[C@H]3CO)O[C@]3(C(=O)N(Cc4cccc(N5C(=O)c6cccc7cccc5c67)c4)c4ccccc43)[C@H]2C)cc1 | 1.25 | -0.199 | 0.208 | 0.93 (inactive) | 0.579 | 0.313 | 0.982 | 1.43 | 1.43 | 0.636
C=CCC(OC(C)=O)[C@@H]1[C@@H](N(Cc2cc3ccccc3o2)C(=O)Cc2ccc(F)cc2)c2cc(OCCCO)ccc2N1C(=O)c1ccc2ccccc2c1 (stereo not given in full) | -0.365 | -0.0572 | 0.165 | 0.111 (inactive) | -0.234 | -0.711 | 0.0137 | 0.331 | 0.0521 | 1.04
